# Measurements from PubChem BioAssay AID2100 (National Center for Advancing Translational Sciences (NCATS), 2009).
# In all, about 300,000 compounds went through this assay and about 1,200 (0.4%) were called active. Inconclusive results (about 3%) are left out. This excerpt belongs to a sample that is enriched for actives. Values without a mark were called inactive. Calls follow the shape of the dose curve; as a rule, active = well fitted inhibition curve with a large enough effect; inconclusive = small, poorly fitted or top-dose-only effect, or another doubt; inactive = no such curve, though single readings can be large or run the other way.
# Target: Lysosomal alpha-glucosidase (Homo sapiens) (UniProt P10253)
# Assay: qHTS Assay for Inhibitors and Activators of Human alpha-Glucosidase Cleavage of Glycogen;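 also: the screen sought inhibitors and activators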;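 as to activity change, negative = inhibition: 0% = full enzyme reaction and -100% = no-enzyme basal signal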
# Conditions: recombinant GAA, glycogen substrate, Amplex Red glucose oxidase fluorescence; series mostly up to 76.4 µM; activity change, negative = inhibition: at the top concentration
# Source text: NIH Chemical Genomics Center [NCGC] NIH Molecular Libraries Probe Production Centers Network [MLPCN] MLPCN Grant: R03 MH084841-01 Assay Submitter (PI): Wei Zheng NCGC Assay Overview: Alpha-glucosidase is responsible for the hydrolysis of terminal, non-reducing 1,4-linked alpha-D-glucose residues, which releases alpha-D-glucose. It is a lysosomal hydrolase that is required for the degradation of a small percentage (1-3%) of cellular glycogen in humans. Deficiency of this enzyme results in glycogen-storage disease type II (GSDII), also referred to as Pompe disease, an autosomal recessive disorder. Structurally normal glycogen is accumulated in the lysosomes and cytoplasm in affected patients, primarily in muscle tissues. Excessive glycogen storage within lysosomes may interrupt normal functioning of other organelles and leads to cellular injury. In turn, this leads to enlargement and dysfunction of the entire organ involved (eg: cardiomyopathy and muscle weakness). It has been reported that the improper folding and trafficking of alpha-glucosidase resulting from genetic mutations may account for a significant number of Pompe patients. […] We optimized this alpha-glucosidase assay in 1536-well plate format for identification of novel small molecule inhibitors or activators with structures other than the sugar analogs in order to develop new pharmacological chaperones. Previous assays of alpha-Glucosidase have utilized a non-natural fluorescent substrate to probe enzyme activity. The present assay measures enzyme activity on glycogen using a coupled-assay system to glucose oxidase.
# NCGC Assay Protocol Summary: This is an enzyme assay using glycogen from bovine liver (Sigma catalog #: G0885) as the substrate and recombinant human alpha-glucosidase as the enzyme preparation. Upon hydrolysis of the substrate, the glucose product can be detected using the Amplex Red Glucose Oxidase Assay Kit (Invitrogen catalog #: A22189). The product of this reaction can be read with a fluorescence plate reader with an excitation at 573 nm and an emission at 610 nm. Data were normalized to the controls for basal activity (without enzyme) and 100% activity (with enzyme). The AC50 values were determined from concentration-response data modeled with the standard Hill equation. Assay buffer for enzyme reaction: 50 mM citric acid (titrated with potassium phosphate to pH 5.0), 0.01% Tween-20 (pH 5.0 is an optimal condition for this enzyme assay) Assay buffer for Amplex Red reaction: Tris-HCl, pH 7.5 1536-well assay protocol for the alpha-glucosidase assay: (1) Add 2 ul/well alpha-glucosidase enzyme solution (4 nM final) (2) Add 23 nL compounds in DMSO solution. The final titration was 0.7 nM to 77 uM. (3) Add 1 ul of glycogen substrate solution (30 ug) (4) Incubate at 37 C for 40 min (5) Add 2 ul tris-HCl buffer with Amplex Red reagents (6) Incubate 45 min at room temperature. (7) Detect the assay plate in a ViewLux plate reader (PerkinElmer) with Ex=573 nm and Em=610nm. Keywords: Alpha-glucosidase, Pompe Disease, pharmacological chaperone, chaperone therapy, high throughput screening, alpha-glucosidase inhibitor, MLSMR, MLSCN, NIH Roadmap, qHTS and NCGC
# Potency is read from the fitted curve at half-maximal effect.
Structure (SMILES),"activity change, negative = inhibition",Potency
Cc1ccc(NC(=O)N(Cc2ccc3c(c2)OCO3)C2CCN(Cc3ccccc3)CC2)cc1F,-5.75% [at 76.3 µM],
CC(C)c1ccc(O)c(CN2CCN(c3ccccc3)CC2)c1,13.9%,
Fc1ccc(N2CCN(Cc3ccc4c(c3)OCO4)CC2)cc1,-3.55%,
Oc1cc2c(cc1CN1CCN(c3ccccc3)CC1)OCO2,,2000 nM (active)
Cn1cc(/C=C/c2nc3ccccc3c(=O)n2-c2ccccc2)c2ccccc21,-5.95% [at 76.3 µM],
